Results published in PubChem BioAssay (EPA / NIEHS).
The source holds several records for some structures; these can differ, active in one and inactive in another. Active and inactive are the calls of the source. The calls were made as follows: active = hit-call score of the fitted dose curve at least 0.9, where 1 is the maximum; inactive = score below 0.9.

Experiments:
[1] = read-out: Tissue Factor, F3 (gene 2152); test: BSK_CASM3C_TissueFactor: BioMAP Diversity Plus: CASM3C Assay for Tissue Factor Biomarker Activity (AID 2283052); conditions: primary human coronary artery smooth muscle cells; actives raise or lower the signal;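 also: cell surface tissue factor protein level read by ELISA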
[2] = read-out: Interferon-gamma inducible Protein 10 (IP10), CXCL10 (gene 3627); test: BSK_hDFCGF_IP10: BioMAP Diversity Plus: hDFCGF Assay for Interferon-gamma inducible Protein 10 (IP10) Biomarker Activity (AID 2283053); conditions: primary human foreskin fibroblasts; actives raise or lower the signal
Summary of the method: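 Primary foreskin fibroblasts, human; 24 h compound exposure; IP-10 by ELISA; bidirectional fit vs DMSO.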

[3] = read-out: Urokinase-type plasminogen activator receptor (uPAR), PLAUR (gene 5329); test: BSK_CASM3C_uPAR: BioMAP Diversity Plus: CASM3C Assay for Urokinase-type plasminogen activator receptor (uPAR) Biomarker Activity (AID 2283054); conditions: primary human coronary artery smooth muscle cells; actives raise or lower the signal;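 also: cell-surface uPAR protein level quantified by ELISA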
[4] = read-out: Vascular cell adhesion molecule 1 (VCAM1), VCAM1 (gene 7412); test: BSK_CASM3C_VCAM1: BioMAP Diversity Plus: CASM3C Assay for Vascular cell adhesion molecule 1 (VCAM1) Biomarker Activity (AID 2283055); conditions: primary human coronary artery smooth muscle cells; actives raise or lower the signal;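 also: VCAM-1 protein level quantified by ELISA on the cells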
[5] = read-out: Collagen III, COL3A1 (gene 1281); test: BSK_hDFCGF_CollagenIII: BioMAP Diversity Plus: hDFCGF Assay for Collagen III Biomarker Activity (AID 2283056); conditions: primary human foreskin fibroblasts; actives raise or lower the signal
Summary of the method: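 Response relative to DMSO, fitted in both directions, reflects ELISA-measured collagen III in human primary skin fibroblasts 24 h after compound addition.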

[6] = read-out: Epidermal growth factor receptor (EGFR), EGFR (gene 1956); test: BSK_hDFCGF_EGFR: BioMAP Diversity Plus: hDFCGF Assay for Epidermal growth factor receptor (EGFR) Biomarker Activity (AID 2283057); conditions: primary human foreskin fibroblasts; actives raise or lower the signal
Summary of the method: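 hDFCGF system, primary human foreskin fibroblasts; compound 24 h; EGFR measured by ELISA; DMSO = negative control/baseline; bidirectional fitting.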

[7] = read-out: Interleukin-8 (IL8), CXCL8 (gene 3576); test: BSK_hDFCGF_IL8: BioMAP Diversity Plus: hDFCGF Assay for Interleukin-8 (IL8) Biomarker Activity (AID 2283058); conditions: primary human foreskin fibroblasts; actives raise or lower the signal
Summary of the method: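 Fibroblast monolayers (human foreskin, hDFCGF) received test chemical for 24 h before ELISA detection of IL-8; either increases or decreases relative to DMSO count as activity.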

[8] = BSK_hDFCGF_Proliferation: Cell Proliferation Assessment in the BioMAP Diversity Plus: hDFCGF Assay (AID 2283059); conditions: primary human foreskin fibroblasts;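 also: curves fitted for both rise and fall of signal versus DMSO baseline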
Summary of the method: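 This proliferation readout used SRB total-protein staining of human foreskin fibroblasts […], normalized to DMSO with bidirectional curve fitting.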

[9] = read-out: Macrophage colony-stimulating factor (MCSF), CSF1 (gene 1435); test: BSK_hDFCGF_MCSF: BioMAP Diversity Plus: hDFCGF Assay for Macrophage colony-stimulating factor (MCSF) Biomarker Activity (AID 2283060); conditions: primary human foreskin fibroblasts; actives raise or lower the signal
Summary of the method: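 fibroblasts (human foreskin, primary), 24 h post-dose; M-CSF by ELISA; bidirectional fit, DMSO = baseline.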

[10] = BSK_hDFCGF_SRB: Viability Assessment in the BioMAP Diversity Plus: hDFCGF Assay (AID 2283061); conditions: primary human foreskin fibroblasts;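 also: cells exposed to compound for 24 h before the read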
Summary of the method: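 SRB-based viability read on primary human skin fibroblasts at 24 h: TCA fixation, 0.1% dye, 560 nm. Gain or loss of signal is fitted against the DMSO negative control.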

[11] = read-out: TIMP metallopeptidase inhibitor 1 (TIMP1), TIMP1 (gene 7076); test: BSK_hDFCGF_TIMP1: BioMAP Diversity Plus: hDFCGF Assay for TIMP metallopeptidase inhibitor 1 (TIMP1) Biomarker Activity (AID 2283062); conditions: primary human foreskin fibroblasts; actives raise or lower the signal
Summary of the method: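 Bidirectional curve fitting against DMSO baseline yielded this endpoint, based on ELISA detection of TIMP-1 in primary human foreskin fibroblasts exposed to compound for 24 h.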

[12] = read-out: Monokine induced gamma interferon (MIG), CXCL9 (gene 4283); test: BSK_hDFCGF_MIG: BioMAP Diversity Plus: hDFCGF Assay for Monokine induced gamma interferon (MIG) Biomarker Activity (AID 2283063); conditions: primary human foreskin fibroblasts; actives raise or lower the signal
Summary of the method: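 Endpoint derived by bidirectional fitting relative to DMSO; MIG quantified via ELISA in primary human foreskin fibroblasts harvested 24 h after dosing.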

[13] = read-out: Matrix Metallopeptidase 1 (MMP1), MMP1 (gene 4312); test: BSK_hDFCGF_MMP1: BioMAP Diversity Plus: hDFCGF Assay for Matrix Metallopeptidase 1 (MMP1) Biomarker Activity (AID 2283064); conditions: primary human foreskin fibroblasts; actives raise or lower the signal
Summary of the method: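 Primary human foreskin fibroblasts in the hDFCGF system were dosed with test chemical, and MMP1 was measured by ELISA 24 h later. Values come from bidirectional curve fitting against the DMSO baseline.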

[14] = read-out: Vascular cell adhesion molecule 1 (VCAM1), VCAM1 (gene 7412); test: BSK_hDFCGF_VCAM1: BioMAP Diversity Plus: hDFCGF Assay for Vascular cell adhesion molecule 1 (VCAM1) Biomarker Activity (AID 2283065); conditions: primary human foreskin fibroblasts; actives raise or lower the signal;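 as to AC50: VCAM-1 protein level quantified by ELISA after 24 h chemical exposure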
Summary of the method: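 Measured after 24 h chemical treatment of primary human skin fibroblasts, VCAM-1 was detected by ELISA and concentration-response analysed in both directions versus DMSO vehicle.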

[15] = read-out: Plasminogen activator inhibitor-1 (PAI1), SERPINE1 (gene 5054); test: BSK_hDFCGF_PAI1: BioMAP Diversity Plus: hDFCGF Assay for Plasminogen activator inhibitor-1 (PAI1) Biomarker Activity (AID 2283066); conditions: primary human foreskin fibroblasts; actives raise or lower the signal
Summary of the method: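 Primary dermal fibroblasts (human foreskin), hDFCGF system; compound 24 h; PAI-1 by ELISA; bidirectional fit vs DMSO control.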

[16] = read-out: Intercellular Adhesion Molecule 1 (ICAM1), ICAM1 (gene 3383); test: BSK_KF3CT_ICAM1: BioMAP Diversity Plus: KF3CT Assay for Intercellular Adhesion Molecule 1 (ICAM1) Biomarker Activity (AID 2283067); conditions: primary human keratinocytes with fibroblasts; actives raise or lower the signal
Summary of the method: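 Bidirectional curve fitting against a DMSO baseline was applied to ICAM-1 ELISA signal from primary human skin co-cultures harvested 24 h after treatment, with SRB staining of parallel wells for overt cytotoxicity.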

[17] = read-out: Interferon-gamma inducible Protein 10 (IP10), CXCL10 (gene 3627); test: BSK_KF3CT_IP10: BioMAP Diversity Plus: KF3CT Assay for Interferon-gamma inducible Protein 10 (IP10) Biomarker Activity (AID 2283068); conditions: primary human keratinocytes with fibroblasts; actives raise or lower the signal
Summary of the method: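 Signal is secreted/surface IP-10 by ELISA in a human primary skin co-culture of keratinocytes and foreskin fibroblasts, taken 24 h post-dosing; DMSO served as negative control.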

[18] = BSK_KF3CT_SRB: Viability Assessment in the BioMAP Diversity Plus: KF3CT Assay (AID 2283069); conditions: primary human keratinocytes with fibroblasts;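 also: total protein by sulforhodamine B staining as a cytotoxicity measure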
Summary of the method: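 Human primary keratinocyte plus foreskin fibroblast co-culture exposed to chemicals for 24 h. Total protein measured by 0.1% sulforhodamine B staining after 10% TCA fixation, read at 560 nm; bidirectional fitting versus DMSO baseline.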

[19] = read-out: Interleukin-1 alpha (IL1a), IL1A (gene 3552); test: BSK_KF3CT_IL1a: BioMAP Diversity Plus: KF3CT Assay for Interleukin-1 alpha (IL1a) Biomarker Activity (AID 2283070); conditions: primary human keratinocytes with fibroblasts; actives raise or lower the signal
Summary of the method: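 Human keratinocyte plus foreskin fibroblast primary co-culture, sampled 24 h after chemical dosing. IL-1a measured by ELISA; responses fitted bidirectionally against DMSO baseline (negative control), so gain or loss of signal both count.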

[20] = read-out: TIMP metallopeptidase inhibitor 2 (TIMP2), TIMP2 (gene 7077); test: BSK_KF3CT_TIMP2: BioMAP Diversity Plus: KF3CT Assay for TIMP metallopeptidase inhibitor 2 (TIMP2) Biomarker Activity (AID 2283071); conditions: primary human keratinocytes with fibroblasts; actives raise or lower the signal
Summary of the method: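 Cells: human keratinocytes co-cultured with foreskin fibroblasts. Treat with chemical, 24 h. Measure TIMP-2 by ELISA; fit curves bidirectionally vs DMSO baseline.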

Measured: AC50

COCC(C)O (configuration not stated)
inactive: all assays above

C=C(C)C(=O)OCCC(F)(F)C(F)(F)C(F)(F)C(F)(F)C(F)(F)C(F)(F)F
active: [8] 13.8 µM | [9] 23.2 µM
inactive: [1] | [2] | [3] | [4] | [5] | [6] | [7] | [8] | [9] | [10] | [11] | [12] | [13] | [14] | [15] | [16] | [17] | [18] | [19] | [20]

CCCCCCCCCCCCN1CCCC1=O
inactive: [1] | [3] | [4] | [6]
active: [2] 30.9 µM | [5] 14.4 µM | [7] 34.6 µM | [8] 14.6 µM | [9] 31 µM | [10] 34 µM | [11] 32.7 µM | [12] 39 µM | [13] 34.8 µM | [14] 33 µM | [15] 30.6 µM | [16] 36.8 µM | [17] 35.5 µM | [18] 33.4 µM | [19] 35.2 µM | [20] 31.3 µM

Oc1cc2ccccc2c2ccccc12
inactive: [6] | [18]
active: [1] 10.5 µM | [2] 2 µM | [3] 11.2 µM | [4] 8.3 µM | [5] 1.9 µM | [7] 3.94 µM | [8] 1.56 µM | [9] 2.72 µM | [10] 3.24 µM | [11] 3.41 µM | [12] 2.78 µM | [13] 2.93 µM | [14] 2.07 µM | [15] 2.4 µM | [16] 6.96 µM | [17] 7.34 µM | [19] 6 µM | [20] 7.99 µM
